The campaign covered roughly 310,000 compounds. About 14,000 (4.5%) showed an effect of 50% or more. Effects have a minus sign here. The entries come from a sample that favours strong results as a whole.
The compounds below were run against human ether-à-go-go-related gene (hERG) potassium channel (human, UniProt Q12809) (assay: primary screen, population patch clamp on CHO cells stably expressing hERG; higher = less effect of the substance).
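Also: peak tail current of the secondary pulse compared with the same well before compound.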

Sequence of human ether-à-go-go-related gene (hERG) potassium channel (Q12809 whole entry, looked up): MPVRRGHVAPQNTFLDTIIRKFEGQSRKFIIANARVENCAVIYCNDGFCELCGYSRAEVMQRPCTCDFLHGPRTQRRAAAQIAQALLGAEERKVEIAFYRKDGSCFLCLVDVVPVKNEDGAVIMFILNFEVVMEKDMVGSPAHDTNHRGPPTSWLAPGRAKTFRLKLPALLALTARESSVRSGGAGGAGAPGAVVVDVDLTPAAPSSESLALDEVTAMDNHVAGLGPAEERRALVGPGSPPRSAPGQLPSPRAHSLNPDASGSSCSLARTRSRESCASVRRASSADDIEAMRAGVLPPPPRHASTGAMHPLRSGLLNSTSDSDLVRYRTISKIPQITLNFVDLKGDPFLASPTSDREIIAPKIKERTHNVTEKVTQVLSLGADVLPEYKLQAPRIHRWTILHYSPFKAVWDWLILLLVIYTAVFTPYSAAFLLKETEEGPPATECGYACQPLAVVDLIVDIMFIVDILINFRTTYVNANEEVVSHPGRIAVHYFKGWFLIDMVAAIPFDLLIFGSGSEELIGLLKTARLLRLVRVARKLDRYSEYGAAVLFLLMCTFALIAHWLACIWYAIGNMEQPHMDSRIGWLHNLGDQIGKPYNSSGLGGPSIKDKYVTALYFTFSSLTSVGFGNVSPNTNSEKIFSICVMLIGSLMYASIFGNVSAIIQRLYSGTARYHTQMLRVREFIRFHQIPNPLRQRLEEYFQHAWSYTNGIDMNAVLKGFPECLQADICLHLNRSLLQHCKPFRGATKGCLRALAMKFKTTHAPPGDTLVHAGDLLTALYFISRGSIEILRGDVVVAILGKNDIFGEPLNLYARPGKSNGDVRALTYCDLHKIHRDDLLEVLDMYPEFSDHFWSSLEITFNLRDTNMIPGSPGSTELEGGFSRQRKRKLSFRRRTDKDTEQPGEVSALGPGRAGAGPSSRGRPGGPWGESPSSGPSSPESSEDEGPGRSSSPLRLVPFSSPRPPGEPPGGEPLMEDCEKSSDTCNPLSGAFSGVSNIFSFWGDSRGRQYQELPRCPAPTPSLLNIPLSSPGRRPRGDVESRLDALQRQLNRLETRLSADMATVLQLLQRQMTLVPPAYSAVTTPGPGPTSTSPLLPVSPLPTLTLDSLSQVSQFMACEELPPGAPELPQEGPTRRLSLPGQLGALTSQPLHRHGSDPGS

Compound	hERG current change (%, negative = inhibition) at 10uM [%]
COc1ncnc2c1ncn2CC1COC(C)(C)O1 (centres unmarked)	15.9
COc1ccc(NS(=O)(=O)c2cc3c(cc2C)N(C)CCO3)cc1	-10.5
CCN(CC(=O)NCc1ccc(Cl)cc1)CC(=O)NC1(C#N)CCCC1	-19.2
S=c1[nH]c(-c2ccccc2)cs1	66.4
COc1cc(C)ccc1OCCOCCN(C)Cc1ccccc1.O=C(O)C(=O)O	-32.8
CCOc1cc(/C=N/n2cnnc2)ccc1OS(=O)(=O)c1ccccc1	-57.7
Cc1ccc(C(=O)N/C(=C/c2cccc([N+](=O)[O-])c2)C(=O)NCC2CCCO2)cc1 (centres unmarked)	-68.4
CC(=O)N1CCN(c2nc3ccc(Br)cc3s2)CC1	-49.4
COc1ccc(C(=O)C2CN(C)CC2c2ccc(Cl)cc2)cc1 (centres unmarked)	-73.1
Cc1c(Nc2nc3ccccc3nc2NS(=O)(=O)c2ccccc2)c(=O)n(-c2ccccc2)n1C	-67.1
Cn1c(=O)n(Cc2ccccc2)c(=O)c2c1nc1n2CCN1Cc1ccco1	-36.7
Cc1ccc(NC(=O)c2cccc(S(=O)(=O)N3CCN(c4ccc(F)cc4)CC3)c2)nc1	-14.6
N#CCCn1cc(C(=O)Nc2ccc([N+](=O)[O-])cc2)c(-c2ccc3c(c2)OCCO3)n1	-72.8
CCOCC(=O)Nc1c(C(=O)N2CCN(c3ncccn3)CC2)oc2ccccc12	-21.4
CC(=O)c1cccc(CN2CCC(C(=O)Nc3cccc(-c4ccn[nH]4)c3)CC2)c1	-3.45
NC(=O)c1cccnc1Oc1ccccc1	-30.8
O=C(O)C(=O)O.c1ccc(CNCCc2ccc3c(c2)OCO3)nc1	2.74
CN1CCN(Cc2nc3ccccc3c(=O)n2Cc2nc(-c3ccc([N+](=O)[O-])cc3)cs2)CC1	-73.8
COc1ccc(Nc2nc(N)nc(CSC(=S)N3CCC(C)CC3)n2)cc1	-5.86
CCCCN(C(=O)c1ccc(-c2ccc(Cl)cc2)o1)c1c(N)n(CCC)c(=O)[nH]c1=O	0.856
Cc1c(C)n2c3c(cccc13)CC2	-0.781
CCOc1cc2[nH]c(=S)n(CCN3CCC(C)CC3)c(=O)c2cc1OCC	-51.2
CC(=O)N1c2c(cc(Br)cc2S(=O)(=O)NCC2COc3ccccc3O2)CC1C (centres unmarked)	-44.5
COc1cc(CNCCN2CCOCC2)ccc1OCc1ccccc1Cl.Cl	-45.7

Compound	hERG current change (%, negative = inhibition) at 10uM [%]
COc1cccc(NC(=O)CSc2ccc3nnc(-c4cccnc4)n3n2)c1	-37.5
CC(C)NCCCCOc1ccc(Br)cc1Cl.O=C(O)C(=O)O	-64.6
Cc1c(NC(=O)c2cc(-c3ccccc3)on2)c(=O)n(-c2ccccc2)n1C	-27.7
Cc1ccc(C(=O)C2CCN(C(=O)c3ccc(C)cc3)CC2)cc1	-36.8
CC(C)c1ccc(OCC(O)CN2CCN(c3ccccc3)CC2)cc1.Cl (centres unmarked)	-47.3
CC(=O)c1ccc(S(=O)(=O)N(C)CC(=O)Nc2ccc(C)cc2)cc1	-0.949
O=C(c1ccc(Cl)cc1)N1CCN(c2ccc(F)cc2)CC1	-34
O=S(=O)(Nc1ccc(Cl)nn1)c1ccccc1	12.7
CCc1ccc(OCC(=O)N(CC)CC)cc1	-55
CCOC(=O)Cc1ccc(NC(=O)c2ccccc2Br)cc1	-7.9
CCN(CC(=O)NCc1cccs1)C(=O)CCOc1ccccc1C	-19.8
CCOC(=O)c1sc(NS(=O)(=O)c2cc(C)ccc2C)nc1C	10.4
Cc1ccc(Sc2c([N+](=O)[O-])ncn2C)cc1	3.39
CCN(CC)S(=O)(=O)c1ccc(C)c(NC(=O)CN2CCN(Cc3ccccc3)CC2)c1.Cl	-69.1
COc1ccc(Nc2nc(Nc3ccc(OC)cc3)nc(-n3[nH]c(=O)c(C)c3C)n2)cc1	-10.1
COc1ccccc1NCCC(=O)OCC(=O)NC1CCCC(C)C1C (centres unmarked)	9.37
CCOc1ccc2nc(/N=C/c3nc(-c4ccccc4)oc3O)sc2c1	4.73
COc1ccc(/C=N\NC(=O)c2ccc(-c3ccccc3)cc2)cc1COC(C)=O	-0.748
CC(=O)N(Cc1ccc(F)cc1)C1=C(NCCc2ccccc2)C(=O)c2ccccc2C1=O	-0.648
CN(Cc1ccc(OC(F)F)cc1)Cc1nc2c(Br)cc(Br)cc2c(=O)[nH]1	-5.29
COC(=O)C1=NN(c2cccc(C)c2)C2C(=O)N(c3ccccc3OC)C(=O)C12 (centres unmarked)	-4.79
Cc1oc(-c2cc(F)ccc2F)nc1CN1CCCN(C(=O)c2ccco2)CC1	-36.6
Cl.NS(=O)(=O)c1ccc(CCNCc2cc(Cl)ccc2OCc2ccccc2)cc1	-74.5
COc1cnn(-c2ccc(C)cc2)c(=O)c1SCc1ccccc1	-20.9

Compound	hERG current change (%, negative = inhibition) at 10uM [%]
COc1cccc(Cn2nnc(C(=O)Nc3cc(C)ccc3OC)c2N)c1	8.11
COc1ccc(C2Nc3ccccc3NC3=C2C(=O)CC(C)(C)C3)cc1O (centres unmarked)	19
FC(F)(F)c1ccccc1Nc1nccs1	-16.1
O=C(NC1CCCCC1)c1cc([N+](=O)[O-])ccc1N1CCOCC1	-13.8
COc1ccc(/C=C/c2nc3sc4c(c3c(=O)o2)CCC4)cc1	4.28
O=C([O-])c1ccccc1-[n+]1c(-c2ccccc2)cc(-c2ccccc2)cc1-c1ccccc1	-3.82
CN(Cc1ccccc1)C(=O)COC(=O)c1cc(S(=O)(=O)N(C)C)ccc1N1CCCC1	1.93
CN(CCOc1ccc(Cl)cc1)C(=O)c1ccc(S(=O)(=O)N2CCOCC2)cc1	-74.9
O=C(NCc1cccc(OC(F)(F)F)c1)C1CCC(=O)N(Cc2cccc(F)c2)C1 (centres unmarked)	-50.1
C/C(=N/NC(=O)c1ccncc1)c1ccc2c(c1)OCO2	13.8
Cc1ccc(C)c(NC(=S)N2CCCCCC2)c1	0.578
COc1ccc(C(=O)Nc2cc(C(=O)O)cc(C(=O)O)c2)cc1Cl	19.5
CCOC(=O)C1=C(COC(=O)COc2ccc(Br)cc2)NC(=O)NC1C (centres unmarked)	2.16
c1ccc2[nH]c(CCCc3nc4ccccc4[nH]3)nc2c1	-7.32
COc1ccc(OC)c(NC(=O)COC(=O)Cn2nnc(-c3ccccc3)n2)c1	2.66
Cc1ccc(C(=O)N/C(=C\c2cccc([N+](=O)[O-])c2)C(=O)Nc2cccc(C(=O)O)c2)cc1	15.2
Cc1nnc2n1N=C(c1ccc(F)cc1F)CS2	-3.32
Cc1ccc(N2C(=O)CC(c3ccsc3)C3=C2CC(C)(C)CC3=O)cc1 (centres unmarked)	3.75
Cc1ccc(NC(=O)CSCC(=O)Nc2cc(Cl)ccc2N2CCOCC2)cc1	-14.8
Cc1ccccc1NS(=O)(=O)c1cccc2nonc12	2.34
CCS(=O)(=O)N1CCN(S(=O)(=O)c2ccc(F)cc2)CC1	-18.4
CC(O)CC(C(=O)NNc1ccccc1)C(=O)NNc1ccccc1 (centres unmarked)	21
COc1ccc(NC(=O)CN(C)C(=O)c2ccc(N3CCCCCC3)c([N+](=O)[O-])c2)cc1	-51.6
CCOc1ccc(CCNC(=O)CCS(=O)(=O)c2ccc(Br)cc2)cc1OCC	13.8

Compound	hERG current change (%, negative = inhibition) at 10uM [%]
COc1ccc(C(=O)N2CCC(C(=O)Nc3ccccc3OC)CC2)cc1	-34.6
COc1ccc(-c2oc(/N=C/N3CCOCC3)c(C#N)c2-c2ccc(OC)cc2)cc1	13.9
Cn1c(CNc2ccccc2)nc2ccccc21	4.27
Cc1cccn2c(=O)c(C=O)c(N3CCN(c4ccccc4)CC3)nc12	-55.4
Cc1cc2cc(CN(Cc3ccc4c(c3)OCO4)C(=O)c3ccco3)c(=O)[nH]c2cc1C	-25
Cc1cccc(N2CN(Cc3cccnc3)CNC2=S)c1	-3.28
CCOC(=O)c1ccccc1NC(=O)COC(=O)C1=COCCO1	4.78
Cc1nc2ccccc2n1C1CCN(CC(=O)Nc2ccccc2Br)CC1	-25
O=C(CCCn1c(SCc2cc(=O)n3cc(Cl)ccc3n2)nc2ccccc2c1=O)NCC1CCCO1 (centres unmarked)	-53.7
CS(=O)(=O)Nc1ccc(C(=O)NCc2ccccn2)cc1	0.863
CCCNC(=O)Cn1nc(C(F)(F)F)c2c1CCCC2	9.29
COc1ccc(S(=O)(=O)N(CC(=O)O)c2ccc(C)cc2)cc1	4
O=C(C[n+]1ccccc1)Nc1c(Cl)cc(Cl)cc1Cl.[Cl-]	13.1
COc1cc(C)c(CNc2cccc(C)c2)cc1C	2.74
CCCOc1cccc(C(=O)N2CCN(C(=O)C3CCCO3)CC2)c1 (centres unmarked)	7.15
CCOC(=O)c1cc2[nH]c3ccccc3c2[n+](-c2ccc([N+](=O)[O-])cc2)c1N.O=C([O-])C(F)(F)F	-58.4
O=C(O)COCC(=O)NCc1csc2ccccc12	2.75
COCc1[nH]nc2c1C(C1C=CCCC1)C(C#N)=C(N)O2 (centres unmarked)	-8.37
CC(C)C(=O)NC(c1ccccc1Cl)c1c(O)ccc2ccccc12 (centres unmarked)	7.79
O=C(N/N=C\c1ccc2c(c1)OCO2)c1ccc(Cn2cc(Br)c([N+](=O)[O-])n2)o1	-8.65
Cc1ccc(CNC(=O)CN2C(=O)COc3ccc(C)cc32)cc1	-5.06
CCCC(=O)Nc1cccc(NC(=O)c2ccc3c(c2)OCO3)c1	-52.3
CC1CCCCC1NC(=O)COC(=O)/C=C/c1ccco1 (centres unmarked)	-1.9
